According to the supplement of paper PMC10849652:
Of roughly 8,800 targets only a part is listed; those with a hit were picked by preference. About 0.5% of all pairs of compound and target were hits. Values without a mark were called inactive.

Key:
Assay in all cases: log2 fold change, soluble protein after heating vs DMSO (PISA); higher = thermal stabilisation; K562 lysate, 10 uM; active = over 0.2 and 3.5 SD of the protein, either way, in both replicates (recomputed)
lapatinib = compound: CS(=O)(=O)CCNCc1ccc(-c2ccc3ncnc(Nc4ccc(OCc5cccc(F)c5)c(Cl)c4)c3c2)o1 [lapatinib]
Method in brief: (§1)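 The values are log-two fold changes in thermal stability compared with solvent controls and come from duplicates. They were obtained by TMTpro 16plex LC-MS/MS, with channel sums equalised, on the supernatant after 21,000xg for 90 min. That supernatant came from crude K562 extract at 1 mg/mL protein treated with 10 μM compound for 30 min, heated for 3 min across 48°C-58°C, pooled and brought to 0.5% NP-40 at 4°C.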

pictilisib = compound: CS(=O)(=O)N1CCN(Cc2cc3nc(-c4cccc5[nH]ncc45)nc(N4CCOCC4)c3s2)CC1 [pictilisib]
Method in brief: as §1

crizotinib = compound: C[C@@H](Oc1cc(-c2cnn(C3CCNCC3)c2)cnc1N)c1c(Cl)ccc(F)c1Cl [crizotinib]
Method in brief: as §1

[1] = compound: C[C@H](C1=CC=C(C=C1)C(=O)NC2=C3C=CNC3=NC=C2)N
Method in brief: as §1

duvelisib = compound: C[C@H](Nc1ncnc2nc[nH]c12)c1cc2cccc(Cl)c2c(=O)n1-c1ccccc1 [duvelisib]
Method in brief: as §1

gandotinib = compound: Cc1cc(Nc2cc(CN3CCOCC3)c3nc(C)c(Cc4ccc(Cl)cc4F)n3n2)n[nH]1 [gandotinib]
Method in brief: as §1

tozasertib = compound: Cc1cc(Nc2cc(N3CCN(C)CC3)nc(Sc3ccc(NC(=O)C4CC4)cc3)n2)n[nH]1 [tozasertib]
Method in brief: as §1

doramapimod = compound: Cc1ccc(-n2nc(C(C)(C)C)cc2NC(=O)Nc2ccc(OCCN3CCOCC3)c3ccccc23)cc1 [doramapimod]
Method in brief: as §1

bafetinib = compound: Cc1ccc(NC(=O)c2ccc(CN3CC[C@H](N(C)C)C3)c(C(F)(F)F)c2)cc1Nc1nccc(-c2cncnc2)n1 [bafetinib]
Method in brief: as §1

[2] = compound: Cc1cccc(CC(=O)N2CCc3c2ccc(-c2cn(C)c4ncnc(N)c24)c3F)n1
Method in brief: as §1

Sequence of UniProt P48059 (P48059 whole entry, looked up): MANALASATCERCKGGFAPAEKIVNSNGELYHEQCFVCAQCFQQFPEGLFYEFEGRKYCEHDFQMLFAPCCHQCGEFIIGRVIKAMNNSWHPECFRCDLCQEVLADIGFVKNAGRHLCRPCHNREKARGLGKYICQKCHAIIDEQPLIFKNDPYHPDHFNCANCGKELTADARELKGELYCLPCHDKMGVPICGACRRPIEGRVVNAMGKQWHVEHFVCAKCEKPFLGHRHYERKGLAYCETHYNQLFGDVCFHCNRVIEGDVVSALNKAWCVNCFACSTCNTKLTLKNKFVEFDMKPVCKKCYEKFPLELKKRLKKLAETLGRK
Sequence of UniProt Q96EM0 (Q96EM0 whole entry, looked up): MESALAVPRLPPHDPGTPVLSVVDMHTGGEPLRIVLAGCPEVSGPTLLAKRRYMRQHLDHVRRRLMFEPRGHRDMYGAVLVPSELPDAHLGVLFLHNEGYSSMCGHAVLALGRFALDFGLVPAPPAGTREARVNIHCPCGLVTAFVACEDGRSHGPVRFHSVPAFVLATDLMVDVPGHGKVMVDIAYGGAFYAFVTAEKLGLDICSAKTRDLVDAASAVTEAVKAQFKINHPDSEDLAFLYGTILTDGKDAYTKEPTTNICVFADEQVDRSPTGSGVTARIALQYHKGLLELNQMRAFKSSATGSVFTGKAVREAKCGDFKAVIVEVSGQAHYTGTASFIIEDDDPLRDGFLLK
Sequence of UniProt P48449 (P48449 whole entry, looked up): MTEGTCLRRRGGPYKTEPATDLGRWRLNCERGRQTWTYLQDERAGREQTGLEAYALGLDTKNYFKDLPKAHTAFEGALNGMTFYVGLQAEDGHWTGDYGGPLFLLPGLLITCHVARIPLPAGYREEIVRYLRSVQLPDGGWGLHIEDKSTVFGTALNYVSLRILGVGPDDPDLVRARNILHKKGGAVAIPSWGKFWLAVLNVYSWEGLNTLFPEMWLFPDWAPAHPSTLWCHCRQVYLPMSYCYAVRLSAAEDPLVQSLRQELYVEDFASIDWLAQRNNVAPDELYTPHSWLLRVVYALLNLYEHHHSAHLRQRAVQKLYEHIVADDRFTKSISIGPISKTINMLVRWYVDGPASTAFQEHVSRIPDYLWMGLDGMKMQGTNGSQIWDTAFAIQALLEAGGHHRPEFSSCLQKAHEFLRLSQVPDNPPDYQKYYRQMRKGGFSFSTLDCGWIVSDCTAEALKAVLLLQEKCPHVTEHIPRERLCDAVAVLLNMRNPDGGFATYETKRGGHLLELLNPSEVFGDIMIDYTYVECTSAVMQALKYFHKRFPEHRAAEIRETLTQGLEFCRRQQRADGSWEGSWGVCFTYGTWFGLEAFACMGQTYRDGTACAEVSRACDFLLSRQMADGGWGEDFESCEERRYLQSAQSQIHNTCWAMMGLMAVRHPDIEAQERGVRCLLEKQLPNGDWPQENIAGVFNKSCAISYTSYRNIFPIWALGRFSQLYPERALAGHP
Sequence of UniProt O00139 (O00139 whole entry, looked up): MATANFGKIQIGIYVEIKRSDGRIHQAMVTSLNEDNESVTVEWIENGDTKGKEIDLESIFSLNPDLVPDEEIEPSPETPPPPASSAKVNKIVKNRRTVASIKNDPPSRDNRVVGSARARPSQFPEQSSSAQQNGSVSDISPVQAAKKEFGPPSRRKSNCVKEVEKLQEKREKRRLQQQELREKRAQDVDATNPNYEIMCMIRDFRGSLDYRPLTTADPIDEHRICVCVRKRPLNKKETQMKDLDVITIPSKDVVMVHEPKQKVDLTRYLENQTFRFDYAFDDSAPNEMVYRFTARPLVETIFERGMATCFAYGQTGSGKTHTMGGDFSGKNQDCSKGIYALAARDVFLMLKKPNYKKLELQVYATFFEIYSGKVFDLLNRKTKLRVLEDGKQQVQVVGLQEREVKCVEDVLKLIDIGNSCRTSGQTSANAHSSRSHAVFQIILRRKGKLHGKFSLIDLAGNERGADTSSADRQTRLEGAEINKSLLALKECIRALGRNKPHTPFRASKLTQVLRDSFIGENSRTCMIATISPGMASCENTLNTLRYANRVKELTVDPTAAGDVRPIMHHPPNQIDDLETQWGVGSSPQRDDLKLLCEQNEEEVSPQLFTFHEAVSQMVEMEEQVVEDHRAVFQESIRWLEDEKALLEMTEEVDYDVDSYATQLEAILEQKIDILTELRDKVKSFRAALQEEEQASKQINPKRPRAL
Sequence of UniProt P49917 (P49917 whole entry, looked up): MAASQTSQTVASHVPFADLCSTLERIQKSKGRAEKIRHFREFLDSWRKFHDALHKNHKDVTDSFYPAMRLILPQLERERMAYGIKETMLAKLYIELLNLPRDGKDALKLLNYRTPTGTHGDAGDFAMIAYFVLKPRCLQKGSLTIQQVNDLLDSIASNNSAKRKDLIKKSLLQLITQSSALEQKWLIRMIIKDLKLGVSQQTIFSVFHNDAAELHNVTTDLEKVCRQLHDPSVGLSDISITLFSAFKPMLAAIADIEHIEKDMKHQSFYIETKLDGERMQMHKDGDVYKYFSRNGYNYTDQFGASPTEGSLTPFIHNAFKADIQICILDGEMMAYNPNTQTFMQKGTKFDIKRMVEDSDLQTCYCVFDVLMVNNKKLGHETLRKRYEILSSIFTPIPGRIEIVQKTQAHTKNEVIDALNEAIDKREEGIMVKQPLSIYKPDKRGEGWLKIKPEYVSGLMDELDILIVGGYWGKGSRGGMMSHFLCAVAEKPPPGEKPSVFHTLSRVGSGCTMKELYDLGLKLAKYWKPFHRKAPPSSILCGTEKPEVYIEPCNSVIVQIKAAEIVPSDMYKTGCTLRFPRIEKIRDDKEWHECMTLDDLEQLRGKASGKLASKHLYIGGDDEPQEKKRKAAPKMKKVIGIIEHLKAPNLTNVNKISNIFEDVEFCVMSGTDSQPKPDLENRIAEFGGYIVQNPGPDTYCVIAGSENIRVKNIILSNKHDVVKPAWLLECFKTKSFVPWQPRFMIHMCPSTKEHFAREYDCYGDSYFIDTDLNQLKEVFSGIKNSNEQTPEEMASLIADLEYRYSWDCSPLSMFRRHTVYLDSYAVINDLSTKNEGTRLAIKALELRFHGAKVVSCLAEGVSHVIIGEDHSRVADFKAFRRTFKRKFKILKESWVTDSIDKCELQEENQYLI
Sequence of UniProt Q9BTE3 (Q9BTE3 whole entry, looked up): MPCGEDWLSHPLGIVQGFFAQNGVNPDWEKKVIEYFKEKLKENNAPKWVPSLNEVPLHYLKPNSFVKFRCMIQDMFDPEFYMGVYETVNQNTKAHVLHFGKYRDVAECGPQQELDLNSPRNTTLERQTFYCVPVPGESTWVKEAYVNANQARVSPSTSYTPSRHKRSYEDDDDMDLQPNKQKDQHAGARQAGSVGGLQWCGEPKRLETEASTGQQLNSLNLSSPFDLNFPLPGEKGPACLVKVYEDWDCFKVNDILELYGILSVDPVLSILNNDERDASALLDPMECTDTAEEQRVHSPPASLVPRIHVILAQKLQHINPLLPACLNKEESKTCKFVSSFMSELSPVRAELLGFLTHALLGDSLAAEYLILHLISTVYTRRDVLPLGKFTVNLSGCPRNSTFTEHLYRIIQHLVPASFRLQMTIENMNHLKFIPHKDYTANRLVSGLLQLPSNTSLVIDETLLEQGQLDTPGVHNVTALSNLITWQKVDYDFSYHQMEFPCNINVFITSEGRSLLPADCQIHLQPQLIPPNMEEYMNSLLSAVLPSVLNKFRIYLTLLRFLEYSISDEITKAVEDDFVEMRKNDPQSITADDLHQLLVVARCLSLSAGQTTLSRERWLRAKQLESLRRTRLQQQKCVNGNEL
Sequence of UniProt P10620 (P10620 whole entry, looked up): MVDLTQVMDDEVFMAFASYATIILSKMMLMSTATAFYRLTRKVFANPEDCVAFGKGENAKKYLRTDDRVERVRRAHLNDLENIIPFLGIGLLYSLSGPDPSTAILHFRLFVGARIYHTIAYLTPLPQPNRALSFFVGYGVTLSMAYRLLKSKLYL
Sequence of UniProt Q9Y6X9 (Q9Y6X9 whole entry, looked up): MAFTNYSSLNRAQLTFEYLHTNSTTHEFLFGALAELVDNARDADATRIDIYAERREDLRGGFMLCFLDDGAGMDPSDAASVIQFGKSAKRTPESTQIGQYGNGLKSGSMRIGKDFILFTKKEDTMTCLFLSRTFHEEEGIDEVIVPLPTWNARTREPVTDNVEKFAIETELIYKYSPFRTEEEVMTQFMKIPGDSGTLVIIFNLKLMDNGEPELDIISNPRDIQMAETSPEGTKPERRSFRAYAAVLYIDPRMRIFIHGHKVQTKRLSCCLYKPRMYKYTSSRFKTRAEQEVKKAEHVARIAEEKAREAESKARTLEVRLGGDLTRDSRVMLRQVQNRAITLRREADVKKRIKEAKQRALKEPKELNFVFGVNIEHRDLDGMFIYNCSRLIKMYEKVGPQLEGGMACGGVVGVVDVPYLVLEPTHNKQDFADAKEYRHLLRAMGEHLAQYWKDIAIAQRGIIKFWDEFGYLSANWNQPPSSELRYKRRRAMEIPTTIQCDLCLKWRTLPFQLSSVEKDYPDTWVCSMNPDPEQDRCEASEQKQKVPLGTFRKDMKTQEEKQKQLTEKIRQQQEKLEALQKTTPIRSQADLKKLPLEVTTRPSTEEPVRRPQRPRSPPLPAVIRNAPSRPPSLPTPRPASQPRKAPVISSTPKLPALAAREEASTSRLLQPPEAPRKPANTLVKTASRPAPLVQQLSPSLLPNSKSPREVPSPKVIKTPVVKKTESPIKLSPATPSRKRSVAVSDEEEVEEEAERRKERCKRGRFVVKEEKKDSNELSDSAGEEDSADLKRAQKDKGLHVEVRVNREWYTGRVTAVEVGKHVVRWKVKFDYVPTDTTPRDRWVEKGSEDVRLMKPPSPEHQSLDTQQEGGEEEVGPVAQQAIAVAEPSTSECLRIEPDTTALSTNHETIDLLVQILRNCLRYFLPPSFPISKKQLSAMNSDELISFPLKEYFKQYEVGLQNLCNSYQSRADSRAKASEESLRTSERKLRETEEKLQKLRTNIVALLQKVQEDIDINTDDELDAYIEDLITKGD
Sequence of UniProt P14174 (P14174 whole entry, looked up): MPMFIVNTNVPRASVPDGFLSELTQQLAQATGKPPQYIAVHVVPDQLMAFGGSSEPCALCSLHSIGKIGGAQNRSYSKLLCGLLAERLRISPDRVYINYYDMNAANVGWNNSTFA

Target | log2 fold change (lapatinib) | log2 fold change (pictilisib) | log2 fold change (crizotinib) | log2 fold change [1] | log2 fold change (duvelisib) | log2 fold change (gandotinib) | log2 fold change (tozasertib) | log2 fold change (doramapimod) | log2 fold change (bafetinib) | log2 fold change [2]
MICU2 (UniProt Q8IYU8) | -0.057 | 0.036 | -0.043 | 0.026 | 0.015 | -0.264 (active) | 0.083 | 0.029 | -0.056 | 0.029
MINK1 (UniProt Q8N4C8) | -0.084 | -0.02 | -0.149 | 0.271 | 0.026 | -0.102 | 0.014 | 0.24 | -0.158 | 0.249
MGAT5 (UniProt Q09328) | 0.022 | 0.066 | -0.051 | 0.098 | 0.018 | -0.106 | -0.037 | 0.023 | 0.079 | -0.112
MCMBP (UniProt Q9BTE3) | 0.008 | -0.027 | -0.032 | 0.048 | 0.002 | -0.083 | -0.007 | -0.001 | -0.007 | -0.048
MFF isoform 2 (UniProt Q9GZY8) | 0.055 | 0.028 | 0 | -0.239 (active) | 0.022 | 0.106 | -0.031 | -0.035 | -0.031 | 0.24
MAP3K4 (UniProt Q9Y6R4) | -0.02 | 0.009 | 0.033 | 0.064 | -0.017 | 0.034 | 0.092 | 0.073 | -0.031 | -0.041
L3HYPDH (UniProt Q96EM0) | -0.019 | -0.032 | -0.028 | -0.045 | -0.014 | 0.018 | -0.002 | 0.036 | -0.018 | -0.048
MBD2 (UniProt Q9UBB5) | -0.009 | 0.017 | 0.006 | -0.035 | 0.02 | -0.004 | 0.029 | 0.045 | -0.006 | -0.032
KIF2A isoform 4 (UniProt O00139) | -0.004 | -0.006 | -0.004 | 0.026 | 0.022 | -0.066 | 0.01 | 0.055 | -0.006 | 0.037
MRPL15 (UniProt Q9P015) | -0.021 | 0.036 | -0.045 | -0.421 (active) | -0.013 | 0.134 | 0 | 0.079 | -0.063 | 0.241
MARCHF6 (UniProt O60337) | -0.039 | 0.09 | -0.118 | -0.073 | 0.103 | -0.028 | 0.004 | 0.003 | -0.105 | -0.005
MAP1S (UniProt Q66K74) | 0.009 | -0.06 | -0.016 | -0.021 | 0.004 | -0.065 | 0.035 | 0.003 | -0.03 | 0.049
LIMS1 isoform 3 (UniProt P48059) | 0.002 | -0.019 | 0.103 | -0.045 | -0.023 | 0.008 | -0.02 | -0.068 | -0.035 | 0.038
MRPL19 (UniProt P49406) | -0.026 | -0.024 | -0.071 | -0.094 | -0.026 | 0.029 | 0.014 | 0.011 | -0.048 | 0.051
MGST1 (UniProt P10620) | -0.047 | 0.018 | 0.003 | 0.22 (active) | 0.013 | -0.025 | -0.011 | -0.041 | -0.032 | -0.016
KRR1 (UniProt Q13601) | -0.039 | 0.03 | -0.228 | 0.05 | -0.037 | -0.097 | -0.038 | 0.127 | -0.039 | 0.002
MAD2L1BP isoform 3 (UniProt Q15013) | 0.017 | -0.155 | -0.094 | 0.022 | 0.048 | -0.009 | -0.071 | 0.12 | -0.041 | 0.008
MAPK1 (UniProt P28482) | -0.018 | 0.005 | 0.065 | -0.004 | 0.004 | 0.036 | -0.01 | -0.013 | 0.004 | -0.061
KLC1 isoform 6 (UniProt Q07866) | -0.011 | -0.001 | 0 | -0.009 | -0.031 | -0.073 | -0.004 | 0.026 | -0.008 | 0.005
LYAR (UniProt Q9NX58) | 0 | 0.025 | 0.005 | 0.269 (active) | 0.017 | -0.119 | -0.025 | -0.017 | -0.008 | -0.099
MAD2L2 (UniProt Q9UI95) | -0.003 | 0.058 | -0.142 | -0.008 | -0.001 | -0.127 | 0.042 | 0.022 | -0.11 | 0.073
MICB, A0A140T979 | -0.169 | -0.074 | -0.067 | -0.042 | 0.052 | 0.011 | -0.177 | -0.003 | -0.001 | 0.027
MRPL28 (UniProt Q13084) | -0.046 | 0.03 | -0.08 | 0.482 (active) | 0.043 | -0.246 | 0.059 | -0.012 | -0.04 | -0.228
LUZP1 (UniProt Q86V48) | -0.006 | -0.02 | -0.012 | 0.008 | -0.026 | 0.036 | -0.011 | -0.009 | -0.034 | -0.011
MRPL12 (UniProt P52815) | 0.094 | -0.019 | 0.086 | -0.1 | 0.011 | 0 | 0.077 | -0.031 | -0.073 | 0.035
MORC2 (UniProt Q9Y6X9) | 0.016 | 0.015 | -0.012 | -0.049 | 0.04 | -0.032 | 0.008 | 0.012 | -0.032 | 0.043
MIF (UniProt P14174) | 0.04 | 0.06 | -0.022 | -0.258 (active) | 0.022 | 0.11 | -0.057 | 0.008 | 0.383 | 0.024
LIG4 (UniProt P49917) | 0.028 | -0.245 | -0.035 | -0.064 | 0.022 | -0.07 | -0.034 | -0.037 | -0.167 | 0.073
MED13L (UniProt Q71F56) | 0.034 | -0.072 | -0.039 | -0.047 | -0.083 | -0.005 | -0.019 | 0.026 | -0.061 | 0.035
LSS (UniProt P48449) | 0 | 0.11 | 0.252 (active) | 0.01 | 0.008 | 0.028 | 0.02 | 0.031 | 0.13 | -0.013
